Compounds without any hit were thinned out: in the full panel of roughly 79,000, 15% have a hit. No stated cut-off is given here; in the data, active means growth inhibition above about 70%; inactive means the rest.
How the values were obtained:
[1] = NCI Yeast Anticancer Drug Screen. Data for the rad50 strain (AID 155);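 further: 0% = growth of vehicle-only cultures of the same strain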; conditions: S. cerevisiae rad50 strain growth inhibition; at 50.0 µM; stronger effect = higher value
Summary of the method: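 Growth of the mutant yeast was measured after compound exposure and referenced to vehicle-treated cultures.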

[2] = NCI Yeast Anticancer Drug Screen. Data for the mec2-1 strain (AID 157); conditions: S. cerevisiae mec2-1 strain, at 50.0 µM, stronger effect = higher value
Summary of the method: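 Test agents were screened against the mec2-1 yeast strain, with defined DNA repair or cell cycle alteration. Growth was scored as inhibition against vehicle-only controls.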

[3] = NCI Yeast Anticancer Drug Screen. Data for the sgs1 mgt1 strain (AID 161);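 further: 0% = growth of cultures given vehicle only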; conditions: S. cerevisiae sgs1 mgt1 strain, at 50.0 µM, stronger effect = higher value
Summary of the method: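 Read-out: growth inhibition vs vehicle controls. Cells: mutant yeast strain deficient in DNA damage repair.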

[4] = NCI Yeast Anticancer Drug Screen. Data for the cln2 rad14 strain (AID 165);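 further: 0% = growth equal to vehicle treated cultures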; conditions: S. cerevisiae cln2 rad14 strain, at 50.0 µM, stronger effect = higher value
Summary of the method: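 Growth of compound-exposed yeast (cln2 rad14 genotype) measured and expressed as inhibition relative to vehicle.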

[5] = NCI Yeast Anticancer Drug Screen. Data for the bub3 strain (AID 167); conditions: S. cerevisiae bub3 mutant strain, at 50.0 µM, stronger effect = higher value
Summary of the method: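 Whole-cell yeast assay. The mutant strain was incubated with compounds, and growth inhibition was determined by comparison with vehicle-treated cells.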

[6] = NCI Yeast Anticancer Drug Screen. Data for the mlh1 rad18 strain (AID 175); conditions: S. cerevisiae mlh1 rad18 strain growth inhibition; at 50.0 µM; stronger effect = higher value
Summary of the method: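 In this whole-cell yeast screen, a strain with altered DNA damage repair is challenged with compound, and its growth is measured against matched vehicle-treated controls.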

Measured: growth inhibition

COC(=O)N/N=C(/C)c1ccco1
inactive: [1] 8.75% | [2] 27.9% | [3] 3.55% | [4] 1.55% | [5] 14.8% | [6] 16.2%

c1cc(N2CCOCC2)ccc1Cc1ccc(N2CCOCC2)cc1
inactive: [1] -13.2% | [2] 0.9% | [3] -4.1% | [4] 0.45% | [5] -17.6% | [6] -13.1%

C/C(CC(C)(C)C)=N/O
inactive: [1] -24.6% | [2] -5.2% | [3] -21.8% | [4] -78.7% | [5] -14.9% | [6] -12.9%

CC(=O)CC(=O)Nc1cccc(C)c1
inactive: [1] -13.9% | [2] -15.7% | [3] 2.8% | [4] 5.3% | [5] 16.2% | [6] -5.65%

COC(=O)C1C(O)C(C)C(O)C(C)(O)C=C(C)C2=C3C(=C(C)C(=O)c4c(O)c(c(C)c(OC(C)=O)c43)NC(=O)C(C)=C/C=C\C(C)(O)C(O)C(C)C1O)OCO2 (centres undefined)
inactive: [1] 14.3% | [2] 1.65% | [3] 0.85% | [4] -1.55% | [5] 3.85% | [6] 6.25%

Oc1c(O)c(O)c(O)c(O)c1O
inactive: [1] -5.3% | [2] 4.15% | [3] 7.45% | [4] -13.9% | [5] -0.45% | [6] -3%

CC1CC[N-]CC1.CC1CC[N-]CC1.[Cl][Pt+2][Cl]
inactive: [1] -19.9% | [2] -6.7% | [3] -17.6% | [4] -34% | [5] -2.2% | [6] 5.8%

CCCCN(C)C(=O)C1=C(C)NC(C)=C(C(=O)N(C)CCCC)C1
inactive: [1] -1.45% | [2] -26.4% | [3] -12.2% | [4] -20.3% | [5] -16.2% | [6] -58%

O=C(Nc1cccc([N+](=O)[O-])c1)C(=O)C(C(=O)c1ccccc1F)C1OC(=O)C2C=CC=CC21 (centres undefined)
inactive: [1] 5.5% | [2] 15.9% | [3] 16.1% | [4] 11.7% | [5] -32.9% | [6] -19.9%

Reference: PubChem BioAssay (NCI)
